These results are taken from PubChem BioAssay (NCI).

About 83,000 compounds went through this panel and 20% of them were active in at least one assay; those are over-represented in the sample as a whole.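 Percent growth is the endpoint: 0 to 100 indicates growth inhibition (40 means 60% inhibition), 0 means no net growth, and negative values indicate cell death.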 Unmarked numbers belong to inactive results. Activity calls are given as the source filed them. How the source made its calls: active means growth percent below 10; inactive means the rest.

The test system of the test is HS 578T breast. In words: NCI-60 one-dose screen, 48 h (100 = growth as untreated, 0 = no growth, -100 = all killed). The conditions noted are these: 10 µM unless noted.
Turning to `COc1ccc(-c2oc3cc(O)c(OC)c(O)c3c(=O)c2OC)cc1O`, the growth was -27.4% (active).

For the molecule `c1ccc(-c2nnc(Nc3nnc(-c4ccccc4)s3)s2)cc1`, the growth is 100%.

Regarding `CCN1CCN(c2cc(-c3cn[nH]c3-c3cc(C)cc(OC)c3)nc(-c3cccnc3)n2)CC1`, the growth was 68.8%.

With `CCCn1cnc2c1c(=O)n(CCCCC(C)=O)c(=O)n2C`, the growth was 104%.

Turning to `O=C1C2C3C=CC(O3)C2C(=O)N1Nc1ccccc1` (centres undefined), the growth is 111%.

Turning to `O=C(Nc1ccncc1)C(=O)c1cn(S(=O)(=O)c2cccc(F)c2)c2ccccc12`, the growth was 55.8%.

In the case of `COc1ccc(-c2csc(NC(=O)c3cc(OC)c(OC)c(OC)c3)n2)cc1`, the growth is 96.4%.

As for `CCC1=C(c2ccc(OC)cc2)C(C)(C)Oc2cc(O)c(CN3CCCC3)cc21`, the growth is 86%.

On to `CCOc1nc(-c2ccccc2)cc2c(O)c(-c3nnco3)[nH]c(=O)c12`, for which the growth is 68%.

On to `C=C1CC[C@@H]2[C@](C)(COC(C)=O)[C@H](OC(C)=O)CC[C@@]2(C)[C@@H]1CC(Nc1ccc(S(=O)(=O)Nc2cc(C)on2)cc1)C1=CCOC1=O` (some centres undefined), for which the growth was 89.5%.

As to `COc1ccc(C2=NN(C(=O)c3cc(OC)c(OC)c(OC)c3)C(c3ccc(C#N)cc3)C2)cc1OC` (centres undefined), the growth is -18.3% (active).

As for `O=C1/C(=N/O)CCc2ccccc21`, the growth was 95%.

As to `O=C(/C=C/c1cccnc1)NCCCCC1CCCN(C(=O)c2ccccc2)C1` (centres undefined), the growth is 52.2%.

Regarding `COc1ccc(Nc2ccnc(NCCCNc3ccnc4cc(Cl)ccc34)n2)cc1`, the growth is -52.2% (active).
